Reference: the supplement of paper PMC11417369
± gives the standard deviation of the averaged measurements. The full ranking holds about 25,000 sequences; the median of “ln(normalized median fluorescence intensity)” is about 8.6, and the highest 2% start at about 10. Many of the other results were omitted from the sample, so the highest values are more common in it than they were.

System: PfAP2-EXP AP2 domain (GST-tagged)
Assay: gcPBM binding intensity (ln(normalized median fluorescence intensity)); higher = stronger DNA binding
Procedure, shortened: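 GST-tagged P. falciparum DNA-binding domains produced in E. coli were incubated for 1 h on an Agilent 4 × 180k array of primer-extended double-stranded 36-bp intergenic genomic probes with negative controls. Binding intensity is the highest Masliner-normalised natural-log median intensity across replicate spots of either probe orientation, with bound protein detected by Alexa488 anti-GST antibody at 488 nm.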

Sequence | gcPBM binding intensity (ln)
GATGTGATGTATTTGGTATTTTTCGATGTTGGTAGG [CACACA_negctrl_site355] | 8.79 ± 0.73
ATATATATAATAAGTGGTACAAGTTATTCATTAAAT [XGTACX_site7063] | 8.64 ± 0.3
ATTTTATTTTCATATGAACACACATATATATATTAT [CACACA_site8741] | 9.15 ± 0.47
AAAATATATAAACGCACATATATTTATGTATATATA [CACACA_negctrl_site163] | 8.64 ± 0.49
TTCAAATATAAATACACACACATAGCTACAAAATAA [CACACA_site4172] | 8.95 ± 0.42
TAATAAAAAATATATACACACAAATAAATAAATAAA [CACACA_site4037] | 8.75 ± 0.62
AAAGTTGTTACGAACATACACACGAACATACTCACG [CACACA_site604] | 8.7 ± 0.69
TTATACACAAAAAAAAAAATATATATATATATATAT [XGTACX_negctrl_site5] | 10.2 ± 0.61
CACTTAACACAAGAGTGTACACATATATATATATAT [XGTACX_site686] | 10.1 ± 0.53
TGAACAATATATAATAGTACATATTTATTTTTTTCT [XGTACX_site4256] | 8.13 ± 0.2
TATACATATTTGTATTGTACATAAACTAAATCTTCA [XGTACX_site610] | 8.21 ± 0.36
TTTAATCAATGATTTAATGAAAAAAGCAAAAAAAAA [GTGCAC_negctrl_site213] | 8.38 ± 0.45
TATTCATGCATATACACACACATATATTTATATTTT [CACACA_site7786] | 8.77 ± 0.35
AGGGGAAATAAAATATAAATTATCATATATATATAT [XGTACX_negctrl_site366] | 9.94 ± 0.21
AAAGGGATAACACCAAAAAAAATAAAAATAAAAATA [GTGCAC_negctrl_site680] | 8.61 ± 0.54
GTCCAATAAGGAAGAGTGCAAAAATTAAATAATATA [GTGCAC_site9751] | 8.76 ± 0.28
ATTTATGTTATTGTATGTACACAATATAATGTTATT [XGTACX_site5657] | 8.56 ± 0.32
AAATATAAAAAAAAAAGTACTTTGTTACTTTTCTAT [XGTACX_site6034] | 8.04 ± 0.36
TATATATATATATATACACACACACTAATAAAAAAA [CACACA_site8426] | 10.2 ± 0.21
TTAAAAAGAAAGTTCACACACATATATATGACGGAA [CACACA_site2602] | 8.93 ± 0.45
CATATTAGGACAAAGTGTACATATATATATATATAT [XGTACX_site1172] | 10.3 ± 0.27
AACAAGAAAAAAAAAAAAAAAAAAAAAAAATATTTT [XGTACX_negctrl_site428] | 8.13 ± 0.3
ACACAAGCACACAAATGTACATATATATATATATAT [XGTACX_site5146] | 10.2 ± 0.13

Sequence | gcPBM binding intensity (ln)
TGAATACTTATGTTCGCACACATGCAAATTAAAAAA [CACACA_site4048] | 8.62 ± 0.22
CAAAATTAATAAGTCACACACACATATATAATATAT [CACACA_site798] | 8.73 ± 0.45
GTTTGTATGTCCAAATGTACATATGATTTTATGAAA [XGTACX_site6595] | 8.72 ± 0.28
TTTTGTTTAAAAAAAAAAAACAAAAAAAAGCAATTA [CACACA_negctrl_site314] | 8.32 ± 0.51
TCTTAATATGGTAATACACACTAATATACTTTTGTT [CACACA_site4969] | 8.55 ± 0.31
TTTTATAAAGAACACAGACACACAAAGAAAGAACCA [CACACA_site4174] | 9.02 ± 0.6
TGTATGTTTATTTATCGTACATATATATATATATAT [XGTACX_site7315] | 10.2 ± 0.18
ATATATAATATAATATGTACATATAATCAATCCTGT [XGTACX_site8694] | 8.48 ± 0.28
TGTATGAAATATATTACACACATATATAATATATAT [CACACA_site793] | 8.36 ± 0.3
TGCAAAAAAAAAAAAAAAAAATATATGGAAATATAT [GTGCAC_negctrl_site257] | 8.54 ± 0.19
ATTTTTTATGAAAATAAACACACGATTTATTATATA [CACACA_site1312] | 8.14 ± 0.33
ATTTTATTTTTTGAGTGTACTAGTTCAACAACTCCG [XGTACX_site8600] | 8.72 ± 0.52
CCACTAATAAATATTACACACATATAGATTTATATT [CACACA_site7465] | 8.41 ± 0.44
ACCATACATACATACACACACACACGCATATTTATA [CACACA_site7386] | 9.05 ± 0.6
ATTTAAAATGGTTATACACACATAAAAGGGGAAATG [CACACA_site2649] | 8.95 ± 0.57
TTTTTGTTTTTGTTTTGTACTCATACATACTATCAT [XGTACX_site4210] | 8.99 ± 0.44
ATATATATATATATAACACACGTGTATTTATCTGTA [CACACA_site5922] | 9.99 ± 0.34
TTTATTTTTTGTGGCACACAGAAGAAACAAGAACAA [CACACA_site1696] | 9.12 ± 0.35
GACATAGTATTAAGTTGTACATATATAAAAATAAAT [XGTACX_site1583] | 8.65 ± 0.32
TTATTTAACGTATTCTCACACATATATATATATAAT [CACACA_site5226] | 8.64 ± 0.42
TTTTTTTTTTTTGTCACACATATGGAATATATCTAT [CACACA_site5899] | 8.54 ± 0.54
TCTCTAACTTTTAATACACACAAATAAATAAATAAA [CACACA_site6245] | 8.47 ± 0.35
AAAAAATAAATAAATACACACAAATATATATATATA [CACACA_site2543] | 10.2 ± 0.071

Sequence | gcPBM binding intensity (ln)
AAAAAAAACGGACACACACACATAAATATATATAAA [CACACA_site4260] | 9.02 ± 0.4
CCTAAATAAATGGACACACACATATATATATATATA [CACACA_site1439] | 10.2 ± 0.32
CTGTATAAAACCAATGCATGTAAATATATTAATATA [TGCATGCA_site511] | 9.1 ± 0.42
ATTACATGCAATATATGTACGTAATATATATATATA [XGTACX_site2300] | 9.91 ± 0.38
AATATATATATTAAATGTACATTACATAATTATATA [XGTACX_site3450] | 8.54 ± 0.43
TACATATATTATTGCACACATATAAAATACCCCCAA [CACACA_site3895] | 9.55 ± 0.52
AAATGTTATATATAATGTACTTGTAAGAACGTTCCT [XGTACX_site2840] | 8.67 ± 0.45
CTTAAAAAAATATATTGTACATATATATATACAACT [XGTACX_site1281] | 8.33 ± 0.3
ATATTATATAATAATGCATGCACCTTATTTTCATTT [TGCATGCA_site405] | 10.2 ± 0.44
ATTTTTTTGTTAATTTGTACATAAAATTTTATTTTA [XGTACX_site7007] | 8.72 ± 0.42
TAACTAAGGAATAATACACACAGAAATATAGATTTA [CACACA_site6293] | 8.41 ± 0.42
ATGTAAGTTGTGCATTCACACACATATATATATATA [CACACA_site9086] | 10.2 ± 0.2
GGATAATATATTAGAACACACATATAGATGTAAAAA [CACACA_site6229] | 8.57 ± 0.54
ATTTTAAATTAAATTACACACTACGAATAATATATT [CACACA_site4016] | 8.43 ± 0.42
TTTCCTAGCACATGCACACAAAAAAAAAAAAAAAAA [CACACA_site1404] | 8.35 ± 0.35
ATAATCATAAAATAAACACACATATATAAATATATT [CACACA_site276] | 8.27 ± 0.47
AAGAAATAAATACATACACACATATATATATATATA [CACACA_site3362] | 10 ± 0.34
TATATATATATATATTGTACATTTTTTTTTTTTTTT [XGTACX_site7891] | 10.1 ± 0.23
TCGAACATTAACATAACACACATATAGATTTATATA [CACACA_site7380] | 8.29 ± 0.42
AAAAAAAAAAAAAAAGTGCACTGAAAATATATTGAA [GTGCAC_site9395] | 9.04 ± 0.2
AATATATATATATATACACACACACCGATATATATA [CACACA_site8158] | 8.79 ± 0.33
CCACTGTATGAATGCACACATTCATAGAATTGCTAT [CACACA_site2676] | 8.79 ± 0.28
ATATATTTTAATTGTTGTACATATTAAATAAATAGG [XGTACX_site2311] | 8.47 ± 0.49

Sequence | gcPBM binding intensity (ln)
TTTTGCTTTTTTTTTCTTTTTTGTTTTATATATATT [CACACA_negctrl_site103] | 8.51 ± 0.53
CCTACAATTCGTAATACACACACATATATATATATA [CACACA_site9251] | 10.2 ± 0.16
TATATATATGTATGATGTACATATATGCATATATAT [XGTACX_site3399] | 8.54 ± 0.23
TTTATATAGAAACACACACACAAAAAAAAAAAAAAA [CACACA_site2646] | 8.24 ± 0.52
AGAATAATACAAAAATGTACATTAATAAAAAGATAG [XGTACX_site780] | 8.99 ± 0.42
AGAATAAAAAGGAACACACACACACGCATATAAATA [CACACA_site7659] | 9.01 ± 0.55
TATAAAATTACATTTTGTCATTTATTTTTTCCCACT [TGCATGCA_negctrl_site110] | 8.28 ± 0.45
AGTATATAAAATACTGTATCGATGGGGGAGGGCGCA [CACACA_negctrl_site1612] | 9.97 ± 0.23
CATATTTTATTATATACATGCAATTTTAATATATAT [TGCATGCA_site544] | 8.59 ± 0.25
ATAAAAAGCTAAAAAGTGCAAAAAGTAAATATTTAA | 9 ± 0.44
AAAAAAATTTTAAAATGTACAAATTTTAATATATAT [XGTACX_site7628] | 8.55 ± 0.26
TCCTTGCATTTTAAAACACACAAAAATTAATTGTTA [CACACA_site7152] | 8.55 ± 0.32
GTTTTTTTTATATATTGTACAAATAATATATTATAT [XGTACX_site29] | 9.02 ± 0.37
CCTTGATATATATAAAGTACATATATATATATATAT [XGTACX_site4325] | 10.2 ± 0.24
ATTTGTTCATTTGGTTGTACATAATTTATTTTTATA [XGTACX_site785] | 8.75 ± 0.33
TTTTTTTTTTTTAATACACACATATTTATATTTATT [CACACA_site7802] | 8.44 ± 0.3
ATATATATATATGTATGTACATATTTTTTTTAACAC [XGTACX_site8475] | 9.93 ± 0.4
AACCACATACATATAACACACATATACAATATATAT [CACACA_site8607] | 8.55 ± 0.45
TATCAAAATTGTAATTGTACTTGTAAGTGGATATAT [XGTACX_site5949] | 8.68 ± 0.3
AAAATAATTGTTTACACACCCATTTGTAATTTTACC [CACACA_site3614] | 8.54 ± 0.37
ATAAAAATATTATAAGCACACATATATATATATATA [CACACA_site8781] | 10.2 ± 0.34
